# Screens (PubChem)
# Compounds with a hit are over-represented: about 15% of the library has one in this group of screens.
# ALOX12 inh = ALOX12 (human) lipoxygenase inhibition; P18054; purified 12hLO, xylenol orange hydroperoxide absorbance; Potency, µM (highest dose often 108 µM), for inactives: top-dose activity change, negative = inhibition, most hits filed as inhibitors; 580,000 tested, 1.1% active
# Target sequence (P18054 whole entry, looked up): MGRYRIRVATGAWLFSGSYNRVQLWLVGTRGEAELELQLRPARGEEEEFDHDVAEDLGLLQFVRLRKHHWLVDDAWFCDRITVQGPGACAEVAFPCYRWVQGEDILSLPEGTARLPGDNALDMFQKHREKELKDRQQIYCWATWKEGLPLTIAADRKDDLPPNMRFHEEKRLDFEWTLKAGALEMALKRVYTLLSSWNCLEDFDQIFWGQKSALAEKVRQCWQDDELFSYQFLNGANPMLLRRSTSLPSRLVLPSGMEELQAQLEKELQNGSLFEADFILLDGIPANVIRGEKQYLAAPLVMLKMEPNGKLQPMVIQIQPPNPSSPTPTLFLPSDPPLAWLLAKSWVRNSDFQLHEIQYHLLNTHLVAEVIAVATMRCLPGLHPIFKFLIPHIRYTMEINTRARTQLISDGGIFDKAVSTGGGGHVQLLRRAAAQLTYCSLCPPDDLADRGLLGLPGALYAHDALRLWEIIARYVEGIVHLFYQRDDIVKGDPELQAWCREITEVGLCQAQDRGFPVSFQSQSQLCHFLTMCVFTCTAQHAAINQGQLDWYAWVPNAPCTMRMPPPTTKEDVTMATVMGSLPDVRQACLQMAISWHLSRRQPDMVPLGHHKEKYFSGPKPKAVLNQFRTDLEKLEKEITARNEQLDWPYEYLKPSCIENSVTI
#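 Hydroperoxide product was detected by ferrous iron/xylenol orange as the 573 to 405 nm absorbance ratio. Arachidonic acid at 40 uM (final) was turned over for 30 min at room temperature by 150 nM human 12hLO, pH 7.0 Hepes buffer, after 15 min compound preincubation.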
# DT40 TDP1 no CPT = qHTS for Inhibitors of human tyrosyl-DNA phosphodiesterase 1 (TDP1): qHTS in cells in absence of CPT; DT40 Tdp1-/- hTDP1 cells, no CPT, ATP luminescence, 48 h; Potency, µM (top dose mostly 46.2 µM), for the others: at the top dose activity change, negative = growth inhibition, most hits filed as inhibitors; 420,000 tested, 15% active; AID 686978, 2013; further: nearly all actives have a fitted effect of over 55% in size
#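 Growth of hTDP1-complemented DT40 Tdp1-knockout cells is measured by ATP luminescence after at least 48 hr compound exposure at 37 °C, with DMSO substituting for the 20 nM CPT used in the parallel screen.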
# VP16 counter = counter-screen for ROR gamma inhibitors: Gal4-VP16 reporter. Drosophila S2 Gal4-VP16 UAS-luciferase, luminescence, 20 h. Potency, µM (doses to about 53.6 µM), for inactives: at the top dose activity, negative = inhibition, hits mostly inhibitors. 310,000 tested, 3.5% active. AID 2546;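 further: Gal4-VP16 expression switched on by copper sulfate through the metallothionein promoter; nearly all actives have a fitted effect of over 50% in size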
# RORgamma inh = inhibitors of mouse ROR gamma transcriptional activity; 310,000 tested, 5.4% active; Potency, µM (titrated, usually from 53.6 µM), without a hit: at the top dose activity change, negative = inhibition, usual class: inhibitors; P51450; Drosophila S2 Gal4-RORgamma UAS-luciferase reporter, 20 h; further: nearly all actives have a fitted effect of over 60% in size
#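 Luciferase reporter read in Schneider cells carrying Gal4-RORγ (mouse) and UAS-Photinus luciferase; cells given compound 1 h before 700 uM copper sulfate induction, then incubated 20 h at ambient temperature.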
# ELG1 repair inh = blocks ELG1-dependent DNA repair in HEK293T cells; HEK293T ELG1-luciferase reporter, luminescence, 16 h; DNA damage induced by 5-fluorouridine; Potency, µM (series often up to 46.1 µM), without a hit: at the top dose activity change, negative = inhibition, usual class: inhibitors; 330,000 tested, 2.3% active; further: nearly all actives have a fitted effect of over 55% in size
#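 HEK293T cells expressing luciferase-tagged ELG1 (2,000/well) received 5-Fluorouridine plus compound or DMSO for 16 hr at 37 °C. Luciferase was read by ONE-Glo luminescence after 30 min at room temperature.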
# TDP1 cell CPT = growth inhibition of DT40 Tdp1-/-;hTDP1 cells with camptothecin (screen for TDP1 inhibitors) | chicken DT40 Tdp1-/-;hTDP1 cells + 20 nM CPT, ATP luminescence, 48 h | Potency, µM (top dose mostly 46.2 µM), inactives show at the highest dose activity change, negative = growth inhibition, hits mostly inhibitors | 420,000 tested, 12% active | AID 686979; further: nearly all actives have a fitted effect of over 55% in size
#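 Cell growth measured by CellTiter-Glo luminescence after a minimum 48 h, 37 C compound exposure with 20 nM CPT in Tdp1-knockout DT40 cells stably expressing hTDP1, seeded 400/well; qHTS titration format.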
# * marks the source's active call; other numbers are inactive results; ? = inconclusive; . = no result shown; [ ] = remark or other dose. The call rests on the fitted dose curve; in most records, active means well fitted curve in the direction sought with a large enough effect; inconclusive means small, poorly fitted or top-dose-only effect, or another doubt; inactive means no such curve, though single readings can be large; an effect the other way counts as inactive or inconclusive. On the % scale 0 is the no-effect control and ±100 the full control effect; potency means the concentration at half of the fitted maximal effect.
SMILES,ALOX12 inh,DT40 TDP1 no CPT,VP16 counter,RORgamma inh,ELG1 repair inh,TDP1 cell CPT
O=C(CN1C(=O)/C(=C2\SC(=S)N(C3CCS(=O)(=O)C3)C2=O)c2ccccc21)Nc1ccc(F)cc1 (stereo not given),98%,?,6%,-17%,-4%,6.5µM*
CC1CCN(S(=O)(=O)c2ccc(NC(=O)Cc3ccc(S(=O)(=O)N4CCOCC4)s3)cc2)CC1,-4%,23µM*,.,.,-30%,18µM*
COc1ccccc1-c1nc(C#N)c(NCCN(C)C)o1,13%,.,.,.,.,.
Cc1cc(Nc2nc3ccccc3c3nnc(C)n23)ccc1Br,1%,18µM*,.,.,.,?
O=C(CSc1nnc(COc2ccc(Br)cc2)o1)NC1CCCCC1,-9%,-3%,6%,2%,2%,6%
COc1ccc2oc(C(=O)Nc3nc(-c4ccccn4)cs3)c(C)c2c1,-4%,5.8µM*,.,.,-2%,5.8µM*
CC1CCCN(c2nc3c([nH]2)c(=O)n(C)c(=O)n3C)C1 (stereo not given),-7%,.,.,.,.,.
CCONC(=O)C(C)Oc1ccc(OC)cc1 (stereo not given),-38%,.,.,.,.,.
COc1cc(NC(=O)CN(c2cc(C)cc(C)c2)S(=O)(=O)c2c(C)noc2C)cc(OC)c1,10%,?,-8%,5%,6%,18µM*
CCOc1ccc2nc(N(CCN(C)C)C(=O)c3ccc4c(c3)CCCC4)sc2c1,.,?,-6%,-9%,16%,?
COc1ccc(N/N=C(\C=N\O)C(=O)c2ccc(OC)cc2)cc1,?,2.9µM*,6%,15%,?,2.6µM*
Cc1ccc(CN2CCCn3nc(C(=O)NCCc4ccccc4Cl)cc3C2=O)cc1,4%,16µM*,.,.,.,21µM*
COc1ccc(C(C)=O)c(OCc2cc(OC)c(Br)cc2OC)c1,-17%,.,.,.,.,.
CCOC(=O)c1c(C)c(C(=O)NCc2ccc(OC)cc2)c(C)n1C,-2%,-17%,3%,20%,-5%,0%
Fc1cc(F)cc(-c2oncc2-c2nnnn2-c2ccccc2)c1,-6%,6%,20%,2%,-10%,-13%
CCn1c(NCc2cccc(Cl)c2)nc2ccccc21,-21%,23µM*,.,.,.,?
CCCCn1c(N)c(N(CC(C)C)C(=O)c2cc3c(s2)CCC(C)C3)c(=O)[nH]c1=O (stereo not given),134%,.,.,.,.,.
CCN(CC)C(=O)OCc1c(-c2ccccc2)ncc2ccccc12,-20%,23µM*,.,.,?,?
Cc1nc2ccc(Cl)cn2c1C(=O)N1CCC2(CCCN(C)C2=O)C1 (stereo not given),21%,.,.,.,.,.
Cc1oc(-c2ccc(Cl)cc2)nc1CN1CCCC(C(=O)N2CCOCC2)C1 (stereo not given),?,?,-8%,-7%,4%,?
CN(CCOc1cccc(C(F)(F)F)c1)Cc1ccccc1,-17%,?,-3%,14%,10%,?
COc1cccc(C2CC(=O)Nc3cc(OC)c(OC)c(OC)c32)c1OC (stereo not given),154%,?,29%,?,?,?
O=C(Nc1ccc(F)cc1)C(c1cc2ccccc2o1)N1CCN(c2cccc(C(F)(F)F)n2)CC1 (stereo not given),-3%,?,.,.,.,?
CCOC(=O)c1cc(C)n(CCc2ccccc2)c1C,-19%,-24%,7%,32%,?,-16%
CC(C)c1nnc(NC(=O)c2nc(S(=O)(=O)Cc3ccc(F)cc3)ncc2Cl)s1,-3%,4.1µM*,?,11µM*,?,4.6µM*
SMILES,ALOX12 inh,DT40 TDP1 no CPT,VP16 counter,RORgamma inh,ELG1 repair inh,TDP1 cell CPT
CC#CCOC(=O)c1c(C)nc2sc3c(c2c1N)CC[C@@H](O)C3,?,11µM*,?,7.1µM*,.,-59%
CC(C)(C)OC(=O)C[C@@H]1C/C=C\C[C@H](CC(=O)N(CCO)Cc2ccccc2)C(=O)N2CCC[C@H]2COC1=O,0%,?,.,.,?,?
COc1ccc(CCNC(=O)c2cc(CC(C)C)on2)cc1OC,-3%,16µM*,?,-2%,?,?
CN1CCN(C2=C(NS(=O)(=O)c3cccs3)C(=O)c3ccccc3C2=O)CC1,-13%,21µM*,-4%,-30%,-28%,16µM*
O=C(N/N=C/c1cc2c(cc1Br)OCO2)c1ccccn1,127%,?,?,-2%,?,-8%
O=C(CN(c1ccc(Cl)c(C(F)(F)F)c1)S(=O)(=O)c1ccccc1)N1CCc2ccccc2C1,-5%,16µM*,.,.,.,?
O=C(CSc1nc(-c2ccccc2)cs1)Nc1nccs1,38%,16µM*,-29%,?,-3%,?
CC1=C(C(=O)N2CCCCCC2)CC(CC(=O)NCCc2ccccn2)C(=O)N1Cc1ccc(C(C)(C)C)cc1 (stereo not given),0%,16µM*,.,.,.,18µM*
